# Laboratory results reported in PubChem BioAssay AID1159580 (chemical genetic matrix, 2015).
# About 2,000 (36%) of roughly 5,500 compounds were called active. Not shown: some 18% with an inconclusive outcome. Some of the results follow. Values without a mark were called inactive. Cut-off read from the data, not from the text of the source: active = normalized growth mostly below about 0.91 (no sharp cut-off); inconclusive = no clear call, values can overlap the other calls; inactive = mostly above about 0.92.
# Test: chemical genetic growth profiling, strain panel (AID 1159580);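 note: tested at 20 µM; growth read once vehicle control cultures reached saturation at 30 °C; 1 = growth at the plate median or of vehicle wells; lower values mean less growth of the strain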
# Conditions: S. cerevisiae deletion strains, growth OD
structure (smiles),measurement,setting,value
Cc1ccc(NC(=S)NNC(C)(C)C)cc1,normalized growth,"locus YAL013W, strain DEP1, hits give low values",0.991
same,normalized growth,"locus YBR229C, strain ROT2, hits give low values",0.963
same,normalized growth,"locus YCL061C, strain MRC1, hits give low values",0.972
same,normalized growth,"locus YDL101C, strain DUN1, hits give low values",0.971
same,normalized growth,"locus YDR150W, strain NUM1, hits give low values",0.898
same,normalized growth,"locus YEL061C, strain CIN8, hits give low values",0.838 (active)
same,normalized growth,"locus YGR078C, strain PAC10, hits give low values",0.997
same,normalized growth,"locus YHR030C, strain SLT2, hits give low values",0.721
same,normalized growth,"locus YHR087W, strain rtc3, hits give low values",1.01
same,normalized growth,"locus YJR043C, strain POL32, hits give low values",0.99
same,normalized growth,"locus YJR075W, strain HOC1, hits give low values",1.06
same,normalized growth,"locus YLR039C, strain RIC1, hits give low values",0.654 (active)
same,normalized growth,"locus YLR058C, strain SHM2 (second series), hits give low values",1
same,normalized growth,"locus YLR085C, strain ARP6, hits give low values",0.488 (active)
same,normalized growth,"locus YLR262C, strain YPT6, hits give low values",0.795 (active)
same,normalized growth,"locus YML094W, strain GIM5, hits give low values",0.827 (active)
same,normalized growth,"locus YMR219W, strain ESC1, hits give low values",1.01
same,normalized growth,"locus YMR263W, strain SAP30, hits give low values",1.03
same,normalized growth,"locus YNL128W, strain TEP1, hits give low values",0.94
same,normalized growth,"locus YNL153C, strain GIM3, hits give low values",0.955
same,normalized growth,"locus YNL298W, strain CLA4 (second series), hits give low values",0.675 (active)
same,normalized growth,"locus YNL322C, strain KRE1, hits give low values",1.02
same,normalized growth,"locus YNR030W, strain Alg12, hits give low values",0.787 (active)
same,normalized growth,"locus YOL006C, strain TOP1, hits give low values",0.193 (active)
same,normalized growth,"locus YPL055C, strain LGE1, hits give low values",0.894
same,normalized growth,"locus YPL241C, strain CIN2, hits give low values",0.913
same,normalized growth,"locus YPR135W, strain CTF4, hits give low values",0.646 (active)
